Reference: PubChem BioAssay (Tox21)
Results filed as inconclusive are left out. Active and inactive are the calls of the source. Unless noted, the call rests on the fitted dose curve; in most records, active means well fitted curve in the direction sought with a large enough effect in the repeat runs; inconclusive means weak or mixed curves; inactive means no such curve, though single readings can be large; an effect the other way counts as inactive or inconclusive.

Columns and labels:
[1] = qHTS assay for small molecule agonists of the p53 signaling pathway (AID 651631; calls by dose curve; further: nearly all actives have a fitted effect of over 15% in size)
How it was run: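 HCT-116 p53RE-bla reporter line, 16 h compound treatment at 37 °C, then fluorescence after 2 h with B/G FRET substrate.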

[2] = qHTS assay for small molecules that induce genotoxicity in human embryonic kidney cells expressing luciferase-tagged ATAD5 (AID 651632); further: nearly all actives have a fitted effect of over 15% in size
How it was run: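 ATAD5-luc HEK293T, 2,000 cells/well; cpd or DMSO pin-transferred; 16 hr, 37C/5% CO2; Amplite 30 min RT; luminescence.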

[3] = qHTS assay for small molecule agonists of the p53 signaling pathway - cell viability (AID 651633; calls by dose curve;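 further: p53RE-bla HCT reporter cells with a stable beta-lactamase p53 reporter; series mostly up to about 83 µM; nearly all actives have a fitted effect of over 30% in size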)
How it was run: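 p53RE-bla cells, seeded at 4,000 per well and rested 5 h at 37 C/5% CO2, received compounds in DMSO for 16 h at 37 C. CellTiter-Glo was then added, and luminescence was read after 30 min at room temperature to gauge cytotoxicity.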

[4] = qHTS assay for small molecules that induce genotoxicity in human embryonic kidney cells expressing luciferase-tagged ATAD5 - cell viability (AID 651634; calls by dose curve; further: nearly all actives have a fitted effect of over 25% in size)
How it was run: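 Fluorescence from CellTiter-Fluor, reporting protease activity within live cells, served as the viability read-out. HEK293T cells carrying luciferase-tagged ATAD5 had been treated with compound for 15.5 hr at 37C.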

[5] = qHTS assay for small molecule disruptors of the mitochondrial membrane potential - cell viability (AID 720634; calls by dose curve;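 further: human HepG2 liver cancer cells; series mostly up to about 83 µM; nearly all actives have a fitted effect of over 20% in size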)
How it was run: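 Cells: HepG2, 2,000/well, attached overnight. Compound 1 hr, 37 C/5% CO2. +m-MPI dye, +CellTiter-Glo 30 min RT. Readout: luminescence (ATP).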

[6] = qHTS assay to test for compound auto fluorescence at 590 nm (red) in HepG2 cells (AID 720674)
How it was run: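 Intrinsic compound fluorescence in the red window (Ex/Em 540/590 nm) is measured in attached HepG2 cells exposed for 1 hr, DMSO vehicle as baseline, benchmarked to Rose Bengal sodium.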

[7] = qHTS assay to test for compound auto fluorescence at 535 nm (green) in HepG2 cells (AID 720675)
[8] = qHTS assay to test for compound auto fluorescence at 460 nm (blue) in HEK293 cells (AID 720678)
How it was run: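 After cell attachment (4-5 hr, 37C), compounds were pinned onto HEK293 monolayers in 10% dialyzed FBS medium. The blue channel (405/460 nm) was read following overnight culture. Equivalency was calculated against triamterene.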

[9] = qHTS assay to test for compound auto fluorescence at 590 nm (red) in HEK293 cells (AID 720679)
How it was run: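 Plates of HEK293 cells (10% dialyzed FBS) are treated with 23 nL compound or DMSO vehicle after a 4-5 hr attachment period, incubated overnight at 37C, and read for red fluorescence at 540/590nm.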

[10] = qHTS assay for small molecule disruptors of the mitochondrial membrane potential (AID 720635)
How it was run: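 HepG2 cells (2,000/well) attached overnight at 37C, then took compound for 1 hr at 37C, 5% CO2. Mito-MPS dye was added for 30 min; fluorescence was read at 490/535 nm (monomers) and 540/590 nm (aggregates).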
On the % scale 0 is the no-effect control and ±100 the full control effect.

O=C1c2ccccc2C(=O)c2cc(Cl)ccc21
inactive: activation [1] -4.52% [at 8.3 µM] | activation [2] 2.88% [at 8.08 µM] | activity change, negative = cytotoxicity [3] -10.5% [at 8.08 µM] | activity, negative = cytotoxicity [4] 10.7% [at 8.08 µM] | activity change, negative = cytotoxicity [5] 3.06% [at 8.08 µM] | fluorescence, relative to Rose Bengal [6] -0.0283% [at 3.72 µM] | fluorescence, % of fluorescein control [7] -0.0348% [at 3.72 µM] | fluorescence, % of triamterene [8] -0.0543% [at 3.72 µM] | fluorescence, % of fluorescent control [9] -0.785% [at 3.72 µM]

CC(Oc1cc(Cl)ccc1Cl)C(=O)O (centres undefined)
inactive: outcome [1] | outcome [2] | outcome [3] | Potency [4] | outcome [5] | outcome [6] | outcome [7] | outcome [8] | outcome [9]

CCCCCCC1(C)CCC(=O)O1 (centres undefined)
inactive: outcome [1] | outcome [2] | outcome [3] | Potency [4] | outcome [5] | outcome [6] | outcome [7] | outcome [8]

C=CC(=O)CCCCC
inactive: outcome [1] | outcome [2] | outcome [3] | Potency [4] | outcome [5] | outcome [6] | outcome [7] | outcome [8] | outcome [9]

NCCOCCN
inactive: outcome [1] | outcome [2] | outcome [3] | Potency [4] | outcome [5] | outcome [6] | outcome [8] | outcome [9]

COC(C)(OC)OC
inactive: outcome [1] | outcome [2] | outcome [3] | Potency [4] | outcome [5] | outcome [6] | outcome [7] | outcome [8] | outcome [9]

O=C(Cn1ccnc1[N+](=O)[O-])NCc1ccccc1
inactive: outcome [1] | outcome [2] | outcome [3] | Potency [4] | outcome [5] | Potency [10] | outcome [7] | outcome [8]

CCC[C@@H]1C[C@@H](C(=O)N[C@@H]([C@H]2O[C@H](SC)[C@H](O)[C@@H](O)[C@H]2O)[C@@H](C)O)N(C)C1
inactive: outcome [1] | outcome [2] | outcome [3] | Potency [4] | outcome [5] | outcome [6] | outcome [7] | outcome [8] | outcome [9]

c1ccc2cnccc2c1
inactive: outcome [1] | outcome [2] | outcome [3] | Potency [4] | outcome [5] | Potency [10] | outcome [7] | outcome [8] | outcome [9]

CN1CCOC(c2ccccc2)c2ccccc2C1 (centres undefined)
inactive: outcome [1] | outcome [2] | outcome [3] | Potency [4] | outcome [5] | fluorescence, relative to Rose Bengal [6] -0.228% [at 18.6 µM] | fluorescence, % of fluorescein control [7] 0.0561% [at 18.6 µM] | fluorescence, % of triamterene [8] -0.11% [at 18.6 µM] | fluorescence, % of fluorescent control [9] 0.0791% [at 18.6 µM]

CCCCCC/C=C/C(=O)OC
inactive: outcome [1] | outcome [2] | outcome [3] | Potency [4] | outcome [5] | outcome [6] | outcome [7] | outcome [8] | outcome [9]

Cc1cc(-c2ccccc2)nnc1NCCN1CCOCC1
inactive: outcome [1] | outcome [2] | outcome [3] | Potency [4] | outcome [5] | Potency [10] | outcome [7] | outcome [8] | outcome [9]

CCCSSCCC
inactive: outcome [1] | outcome [2] | outcome [3] | Potency [4] | outcome [5] | Potency [10] | outcome [7] | outcome [8] | outcome [9]
